# Experimental data from PubChem BioAssay AID1508600 (Functional Genomics Laboratory (NCATS/FGL), 2020).
# The campaign covered roughly 53,000 sequences. About 3,700 (7%) were called active.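 Rule for the calls: active = gene knockdowns whose robust z-score for IL-1 alpha signal is at least 2 or at most -2, so actives lie on both sides; inactive = the rest.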 Shown is part of a subset that was picked to be rich in actives.
# Assay: Components of the Cytosolic LPS Sensing Pathway: Gene Identification via Genome-wide siRNA Screen;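 note: robust z of the log signal after scaling to non-targeting control siRNA wells of the plate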
# Settings: RAW264.7 macrophages, IL-1a HTRF, actives lie on both sides, screened at 100 nM (by protocol), cells primed 5 h with Pam3CSK4 first
# In short: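 IL-1a HTRF of supernatants after 24 hour LipidA transfection of Pam3CSK4-primed (5 hours) RAW264.7 cells, 48h post-siRNA transfection (100 nM). Scores: percent of plate negative-control median, then log-based robust z-score.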
row,Sequence,z-score
1,CGGAUGCGACAAAAAUCACTT against Il4,1.77 (inactive)
2,GGCAAAAGGGACAAAAACUTT against Gadd45a,-1.64 (inactive)
3,GGCUCUCUGAGGAUUCGAATT against 4930544M13Rik,-0.209 (inactive)
4,GAAGCACAACCUCGGCUUUTT against AY074887,0.448 (inactive)
5,GGCCAUCAGAGCUACACUUTT against Gpa33,0.806 (inactive)
6,GCUUUAUCCACAGGUGCCATT against Olfr1350,-1.9 (inactive)
7,GCACUGAACUUUCCUGACCTT against Ppdpf,1.78 (inactive)
8,CCAGUCUUGCCCUUUAGUGTT against Foxi2,-1.88 (inactive)
9,GGUAAGCAUGGAAAGGCUGTT against Prdm15,-0.0134 (inactive)
10,GGAACAAGAGAAUGAUGAATT against Col5a2,0.343 (inactive)
11,GGAAAGAUUCAAAGAACCUTT against Rpia,1.45 (inactive)
12,GGUAAUGAGCAGAUGAAGCTT against Sgta,0.622 (inactive)
13,CCCUCUUGAAAUUAGUGUGTT against Dusp14,0.405 (inactive)
14,CCAGAGAUUCCCACACGUCTT against Havcr1,-1.37 (inactive)
15,CCGUAGACUCGGUGAAGCUTT against Plpbp,-0.143 (inactive)
16,GGAGAAUCUUCAACACUGGTT against Adprh,-0.951 (inactive)
17,GCUUUAGUACAGGCCUCUATT against Tent4a,0.444 (inactive)
18,CCAUGUCGUAUGUGAUUCUTT against Hils1,-0.528 (inactive)
19,GGAAAGGCUGUUUCCUACCTT against Atox1,1.05 (inactive)
20,GGCUGCUUUCUGAUGGUCATT against Marchf3,0.595 (inactive)
21,GCCUCCAGAACUCACUGCATT against Hes3,-2.04 (active)
22,GGAGAAACUGGACAACCUGTT against Eno2,4.12 (active)

row,Sequence,z-score
1,GGAUCCUCGGACUAAAAGUTT against Pnma1,-0.228 (inactive)
2,GCUCAUUCUCAAAGGCUUATT against Rdh12,0.659 (inactive)
3,GGUCGAUUUGUCCUUGUGCTT against Rassf7,-2.04 (active)
4,GGGACGUGCAAUUGUCUGATT against Mfsd6,0.0857 (inactive)
5,CCACACCUUCAAAGCGAGATT against L3mbtl4,-0.104 (inactive)
6,UUUGCUGUCCUUUCUUUCATT against Olfr122,-1.84 (inactive)
7,GGCACUCAAUGUCUUCUAUTT against Nbeal1,0.516 (inactive)
8,GCUGAUCAUCCGUUUCACUTT against Hdc,-0.227 (inactive)
9,GGGAUCUUUUACUCAUACUTT against Olfr862,-1.95 (inactive)
10,GGAAUGCAUGCUAAUUCAGTT against Thsd1,1.1 (inactive)
11,GUUUCUCGAAGAGCAUCCUTT against Cyb5a,0.732 (inactive)
12,GCUAACACAACGAGAGAAGTT against Ushbp1,-2.39 (active)
13,GCUGUGAUCAGGACGAGAATT against Stx2,0.187 (inactive)
14,GGAUUAUUUUAAGUGGAGATT against Dna2,-0.103 (inactive)
15,CGGAAAAGAUCCCUAUUGUTT against Adam5,0.373 (inactive)
16,GGAGGAACUCCUAAAGAAGTT against Galntl5,-0.511 (inactive)
17,CCAAGGUACUACUGGGAGATT against Sval3,0.268 (inactive)
18,GGUGGCAUUAAGGAAAUCATT against Olfr147,-0.0185 (inactive)
19,GGAGUGAAAUUUACUGGGUTT against Hdgfl3,1.28 (inactive)
20,GGCCAAGACCUCAGAGAUUTT against Apoa2,-1.39 (inactive)
21,CCAUCUUGGGUUCUGGUCATT against Zc3h4,-0.204 (inactive)
22,GGUAAUAAGUCCCAUUUUCTT against Prpmp5,0.817 (inactive)

row,Sequence,z-score
1,GGUUUUAAGCUUGCUUAUGTT against Ucma,0.4 (inactive)
2,GCGUGUUAGGAAAAACUCUTT against Pars2,1.36 (inactive)
3,GCCUGAGGAAUCGUGACAUTT against Olfr51,-1.58 (inactive)
4,GCCUAAACCUGAGUUAUAATT against Lrig1,2.34 (active)
5,GCUCCUCUCAGGUGUACGATT against B9d2,2.23 (active)
6,GGAAGAGGCCAGCUAUAACTT against Dcaf1,-2.51 (active)
7,GGCAUUGCAUUCUCACAUGTT against Gabarapl1,0.319 (inactive)
8,GGUCAUGGAUCAGAAAGAATT against Hnrnpd,0.297 (inactive)
9,GGCAAUGAGUUCUGGAGUGTT against Capn8,-0.928 (inactive)
10,GCUGCUCUGCUAUAAGUAUTT against Kptn,-0.269 (inactive)
11,GGUGAGCGUGUAGAGAUGCTT against Fbxo45,0.787 (inactive)
12,GGCAUGACAUGUAGAUGGCTT against Aldh3b3,2.17 (active)
13,GGAUCUGCAUUUCACUAUUTT against Pi4ka,0.818 (inactive)
14,CCUUCCUUACCUACGUGAGTT against Nup88,1.71 (inactive)
15,CCUGCUUCUCUACAACCAUTT against Olfr1209,-0.817 (inactive)
16,GGUAUAGUUAAAGUGAGAGTT against Sp8,-0.883 (inactive)
17,GGGCCACAGCUUAAUACUGTT against Ptov1,3.28 (active)
18,GGUGUUACAUAUGAGGAAUTT against Ociad1,1.61 (inactive)
19,CCGAGUUUGGGAAUAACUUTT against Cacna1a,1.45 (inactive)
20,GCUAGCACUAAGUGAACCUTT against Ppp1r21,1.25 (inactive)
21,UCUCCUACCUAUGCACAUATT against Panx2,-0.925 (inactive)
22,GCACAAAAAAGUGAUAUUGTT against Hdlbp,0.41 (inactive)

row,Sequence,z-score
1,GUGUACGUCUGUUAACACATT against Dad1,-2.1 (active)
2,GGAGAGCAUGUGACCAAAATT against Safb2,0.758 (inactive)
3,GGAAUUCGUAAAGAUUGCATT against Esrp2,-0.158 (inactive)
4,GGGUUAGGCCAGUUCUGAUTT against Reg3d,-2.08 (active)
5,CGAAAACUUCAUAGCUACATT against Hmg20a,-1.95 (inactive)
6,GCCAUAUCAACUCAGAUCATT against Ssh2,5.04 (active)
7,CCGGAAAACAAAAUUGCUATT against Obp1a,0.492 (inactive)
8,GCAGUUCUCCUAUUUCAUCTT against Cdc45,2.03 (active)
9,GGUCCAGAGAAGGCAAGCUTT against Elf3,5.87 (active)
10,GGGAACUUUUUUGAUGGGCTT against Psmb2,-1.13 (inactive)
11,GCGCAUCGAAAAAUGGAUUTT against Rgl3,0.236 (inactive)
12,GCCCAGUUUGGUUAUGUAUTT against Yipf7,0.115 (inactive)
13,GCCAGAACCGCAUAUUCUUTT against Cks2,-0.481 (inactive)
14,GCUGGAAUAUAGGAAUGUCTT against Pex11g,-0.0512 (inactive)
15,GAGAUGGAAAGUGGUUUCUTT against Olfr1226,0.543 (inactive)
16,GGAGGGAAUAGAGAAUCGGTT against A930024E05Rik,3.7 (active)
17,GGACUCUUUUUGUUCUUUGTT against Vgll2,-1.22 (inactive)
18,GGAGACUUUCCAUUUGAAGTT against Fnbp1l,-0.188 (inactive)
19,GCUGGGAUAUGAAAUCUAUTT against Gprc6a,2.74 (active)
20,GGGUGUGCAUUUGUACUACTT against Smad9,1.21 (inactive)
21,GGAGCUUGUGAACACCUUCTT against Nudc,0.718 (inactive)
22,GGGAGAUGAGUUUUCUGAUTT against Cyp2c70,1.15 (inactive)

row,Sequence,z-score
1,CCAAUGCUUGUGAUAAGCCTT against Krt33a,-0.105 (inactive)
2,GGCCUAUCUGACCUACACCTT against Wnt8a,-0.271 (inactive)
3,GCCUCAUCAAUCCACUGCATT against Mtss2,-0.956 (inactive)
4,GCUAUUAGGAAAUGAAAGATT against Ncald,0.384 (inactive)
5,GGCGGAGUUUUUAAUACUCTT against Upb1,1.79 (inactive)
6,GGAAAAGCUACCUGUGUCATT against Tril,-1.88 (inactive)
7,CCUUGAGCAAAUCACACAUTT against Stk32b,3.94 (active)
8,GCCCUUAGAGAGAAUUUAUTT against Lmo2,0.63 (inactive)
9,GGUUCUGGUAUAAGUUAACTT against Gabrg3,0.292 (inactive)
10,GGUGGACUUCGAGAACAUATT against Cyp2d26,0.75 (inactive)
11,GGCCAUCACACACAGAAACTT against Pla2g2f,-0.505 (inactive)
12,GGGUGGAAAAUUUCAGUUUTT against Ube2f,-0.957 (inactive)
13,GGAACUGCUCGACAAAGCUTT against Primpol,-2.53 (active)
14,GGACAAGAACCUGAAGCGGTT against Cdk5r1,-0.355 (inactive)
15,GGAAGAACAGGAAGAAGUGTT against Pank1,1.02 (inactive)
16,GGGCUCCACAUGUUUGCAUTT against Ehmt1,0.392 (inactive)
17,GGUCUUGUGGUGGUACUACTT against Elovl2,1.77 (inactive)
18,GGUGAUGCCACUAGUGAAGTT against Scx,-0.123 (inactive)
19,GGAAAGAAUUGAAUACUCGTT against Gpr89,-0.279 (inactive)
20,GGACAUUGCUAACUGCCUUTT against Snx16,2.37 (active)
